GPR151 activ: human GPR151 activation; PathHunter beta-arrestin GPR151 cells, luminescence; actives 1% (n = 650,000); Q8TDV0; activation, % at 11.2 µM; in the data active = activation above about 4.9%
MITF inh: human MITF inhibition, primary screen | O75030 | AlphaScreen MITF homodimerization, bead proximity signal | inhibition, % at 2.6 µM | actives 0.91% (n = 650,000) | AID 1259374; in the data active = inhibition above about 50%
FBW7 activator: human FBW7 E3 ligase activation, primary screen; Q969H0; actives 0.13% (n = 650,000); AlphaScreen FBW7–phospho-cyclin E peptide binding, activator screen; normalized activity (activation), % at 26.1 µM; in the data active = normalized activity above about 1.9%;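 note: purified mutant Fbw7 with reduced substrate affinity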
Target sequence (Q969H0 whole entry, looked up): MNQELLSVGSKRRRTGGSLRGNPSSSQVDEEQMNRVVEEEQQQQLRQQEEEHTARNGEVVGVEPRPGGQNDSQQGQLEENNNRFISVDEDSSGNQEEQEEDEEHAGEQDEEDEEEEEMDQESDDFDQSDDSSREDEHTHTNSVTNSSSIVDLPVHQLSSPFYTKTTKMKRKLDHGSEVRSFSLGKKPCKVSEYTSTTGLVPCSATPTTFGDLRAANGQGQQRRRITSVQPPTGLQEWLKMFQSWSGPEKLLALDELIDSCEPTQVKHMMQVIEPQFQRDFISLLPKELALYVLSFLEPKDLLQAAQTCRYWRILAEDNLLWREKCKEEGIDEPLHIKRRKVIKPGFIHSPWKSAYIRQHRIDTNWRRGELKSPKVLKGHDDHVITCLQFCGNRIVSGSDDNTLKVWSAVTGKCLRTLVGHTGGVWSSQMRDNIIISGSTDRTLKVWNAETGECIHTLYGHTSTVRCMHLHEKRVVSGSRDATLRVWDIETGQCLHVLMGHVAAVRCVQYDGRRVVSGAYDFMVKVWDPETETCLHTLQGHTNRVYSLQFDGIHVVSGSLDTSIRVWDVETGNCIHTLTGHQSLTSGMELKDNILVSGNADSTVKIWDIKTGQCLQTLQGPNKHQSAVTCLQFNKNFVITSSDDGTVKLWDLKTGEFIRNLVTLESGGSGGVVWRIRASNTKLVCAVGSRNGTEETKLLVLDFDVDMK
TEAD-YAP block: TEAD-YAP interaction inhibition; inhibition, % at 9.12 µM; actives 1.4% (n = 640,000); HEK-TIYL cells, TEAD-Gal4/YAP UAS-luciferase luminescence; AID 1259422; in the data active = inhibition above about 32%
MITF inh conf: human MITF inhibition, confirmation; shares compounds with MITF inh; AlphaScreen MITF homodimerization, biotin/His-MITF beads; inhibition, % at 2.6 µM; actives 16% (n = 4,700);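 active = inhibition above a cutoff derived from the DMSO control wells, cut at about 28% in these data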;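 note: inhibitors lower the bead chemiluminescence by keeping MITF from dimerizing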
AS interf DR: counter-screen: compounds optically interfering with AlphaScreen; actives 6% (n = 480); shares compounds with MITF inh; IC50, µM; AlphaScreen optical interference counterscreen, cell-free; call rule not given here
AS interf ctr: counter-screen: compounds optically interfering with AlphaScreen; shares compounds with MITF inh; LysRS AlphaScreen counterscreen, signal interference, triplicate; inhibition, % at 2.6 µM; actives 7.6% (n = 4,700);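 active = inhibition above a cutoff derived from the DMSO control wells, cut at about 30% in these data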
Hits are given with their value; 0 = inactive; - = no result shown. A selection: hits, their analogues and other compounds. The true share with any hit is near 3.5%.

SMILES	GPR151 activ	MITF inh	FBW7 activator	TEAD-YAP block	MITF inh conf	AS interf ctr	others
C[C@@H]1NC(=O)[C@H]2CN(C(=O)NCc3ccccc3)CCN2C1=O	0	71	0	0	75	0	AS interf DR=0
O=C(Cn1c(=S)[nH]c2ccccc2c1=O)N1CCN(Cc2ccccc2)CC1	0	0	0	0	-	-
COc1ccc(CC(=O)N2CC(=O)Nc3ccccc32)cc1OC	0	0	0	0	-	-
CCC[C@@H]1NC(=O)[C@H]2CN(C(=O)NC3CCCCC3)CCN2C1=O	0	77	0	0	71	0	AS interf DR=0
O=C(NCCCN1CCCC1)c1ccccc1Cl	0	55	0	0	0	0
Cc1ccc2c(c1)NC(=O)C(N1CCOCC1)(C(F)(F)F)O2 (configuration not stated)	0	59.1	0	0	0	0
CCCN1CCN(CC(=O)NC(C)c2cccc(Cl)c2)CC1 (configuration not stated)	0	91.7	0	0	0	0
CC(C(=O)Nc1ccccc1-c1ccccc1)N1CCN(C)CC1 (configuration not stated)	0	68	0	0	0	0
Nc1ccn([C@@H]2O[C@H](CO)[C@@H](O)C2O)c(=O)n1 (some centres not stated)	0	0	0	0	-	-
COc1ccc(CN2CCN(CC3CC4C=CC3C4)CC2)c(OC)c1OC (configuration not stated)	0	71	0	0	0	0
O=[N+]([O-])c1ccc(OCCCN2CCCCCC2)cc1	0	0	0	0	-	-
Oc1ccc(CNc2ccccc2)c2cccnc12	0	73	0	0	44	80
O=C(CC1C(=O)NCCN1C/C=C/c1ccccc1)NCc1ccc(F)cc1 (configuration not stated)	0	0	0	0	-	-
FC(F)(F)c1ccccc1CN1CCN(Cc2ccccn2)CC1	0	78	0	0	0	0
Cc1ccc(-c2nnc(SCC(=O)N3CCC(C)CC3)o2)cc1C	0	0	0	0	-	-
C=Cn1ccnc1P(c1ccccc1)c1nccn1C=C	0	104	0	0	110	100
Cc1cc(C)nc(NS(=O)(=O)c2ccc(Nc3ncnc(N)c3[N+](=O)[O-])cc2)n1	0	0	0	0	-	-
CCOc1ccccc1Nc1ncnc(N)c1[N+](=O)[O-]	0	0	0	0	-	-
CCOC(=O)CCC(=O)Nc1cc(-c2ccc(C)cc2)[nH]n1	0	0	0	0	-	-
CNC(=O)COc1cc(-c2cn[nH]c2)ccc1NC(=O)C1COc2ccc(OC)cc2C1 (configuration not stated)	0	66	0	0	52	0	AS interf DR=0
CCC(C)C(=O)Nc1nc2c(s1)C(=O)CC(C(=O)N(C)C(C)C)C2 (configuration not stated)	0	0	0	0	-	-
O=c1[nH]c2ccc(S(=O)(=O)Nc3ccccc3)cc2s1	0	0	0	0	-	-
Cc1cccc(N=Cc2c(O)n(Cc3ccc4c(c3)OCO4)c(=O)c3ccccc23)c1	0	0	0	0	-	-
Cc1n[nH]c(C)c1NC(=O)CN1CCCCCC1	0	61.6	0	0	0	0
C(=N\Nc1nnnn1-c1cccc2ccccc12)/c1ccc(OCc2ccccn2)cc1	0	69	0	0	0	0
SMILES	GPR151 activ	MITF inh	FBW7 activator	TEAD-YAP block	MITF inh conf	AS interf ctr	others
CC(C)(C)NC(=O)Cn1nnc(-c2ccccc2N)n1	0	0	0	0	-	-
COc1cc(OC)cc(C(=O)N2CCN(Cc3ccccn3)CC2)c1	0	57	0	0	0	0
Cc1cncc2c(S(=O)(=O)N3CC[C@@H](NC(=O)C(O)c4ccc(F)cc4F)C3)cccc12 (some centres not stated)	0	59	0	0	58	0	AS interf DR=0
Cc1cccc(NC(=O)c2ccc(NS(=O)(=O)c3ccc4[nH]cc(C(=O)O)c(=O)c4c3)cc2)c1	0	70	0	0	41	0
Cc1ccc(C(=O)Nc2nc3ccc4sc(C)nc4c3s2)cc1	0	0	0	0	-	-
C[C@@H](OCc1ccccc1)[C@@H]1NC(=O)[C@H]2CN(C(=O)NCc3ccccc3)CCN2C1=O	0	76	0	0	71	0	AS interf DR=0
CC(C)(C)C(=O)COC(=O)c1ccc(S(C)(=O)=O)c([N+](=O)[O-])c1	0	0	0	0	-	-
O=C1c2cccnc2C(=O)N1c1ccc(N2C(=O)c3cccnc3C2=O)c(Cl)c1	0	70.4	0	0	0	30.9
Cc1cccc(OCC(=O)NCCc2ccc(N3CCCC3)cc2)c1	0	52.9	0	0	0	0
COC(C)(C)CNC(=O)C1CCN(C2CCN(Cc3cccc(C)n3)CC2)CC1	0	81.2	0	0	72.5	0	AS interf DR=0
CCOc1ccc(NC(=O)CSC2=C(C#N)C(c3ccco3)C(C(=O)Nc3ccccc3C)=C(C)N2)cc1 (configuration not stated)	0	63	0	0	0	0
O=C(O)c1cc(S(=O)(=O)Nc2ccncc2)ccc1O	0	66	0	0	43	0	AS interf DR=0
CN(C)c1ccc2c(c1)OC(N)=C(C#N)C2c1ccc(C(F)(F)F)cc1 (configuration not stated)	0	0	0	0	-	-
CC(=O)NCCNCc1c(C(=O)N2CCc3ccccc3C2)nc2ccc(Cl)cn12	0	0	0	0	-	-
CCN1CCN(CC(=O)N/N=C/c2ccccc2)CC1	0	70	0	0	0	0
OC1CCC(Nc2nccn3c(-c4ccc(F)cc4)cnc23)CC1 (configuration not stated)	0	0	0	0	-	-
COc1ccc(CNS(=O)(=O)c2cc(C(=O)Nc3ccc(Oc4ccccc4)cc3)ccc2F)cc1	0	0	0	0	-	-
CC(O)(CNCCN1CCOCC1)COc1ccc(Cl)cc1 (configuration not stated)	0	55	0	0	73	0	AS interf DR=0
CN1CCN(CC(=O)Nc2c(C(=O)C3CC3)oc3ccccc23)CC1	0	0	0	0	-	-
COC(=O)c1ccc(Cn2c([N+](=O)[O-])cnc2C)cc1	0	78	0	0	0	0
N#CC1=C(N)Oc2nc[nH]c(=O)c2C1c1ccc(Cl)cc1Cl (configuration not stated)	0	0	0	0	-	-
Cc1ccccc1CN1CCN(CC2CC3C=CC2C3)CC1 (configuration not stated)	0	77	0	0	0	0
Cc1cccn2c(CN(C)CC3CCCCO3)c(C(=O)N(C)CCc3ccccc3)nc12 (configuration not stated)	0	0	0	0	-	-
CN1CCN(C(=O)c2cc(-c3ccccc3O)on2)CC1	0	0	0	0	-	-
CCCCCCC(=O)Oc1ccc(-c2cnc3ccccc3n2)cc1	0	0	0	0	-	-
SMILES	GPR151 activ	MITF inh	FBW7 activator	TEAD-YAP block	MITF inh conf	AS interf ctr	others
CCSc1nc2c(c(=O)n1-c1ccc(OC)c(OC)c1)SCC2	0	0	0	0	-	-
COc1cccc(-n2cc(C(=O)Nc3ccccc3Cl)c3ccccc3c2=O)c1	0	0	0	0	-	-
Cc1oc(-c2ccc(Cl)cc2)nc1CN1CCCC(C(=O)NCCN2CCCC2)C1 (configuration not stated)	0	0	0	0	-	-
COC(=O)CCc1cc2c(C)cc(=O)oc2cc1OCc1ccc(C)cc1	0	78	0	0	38	0	AS interf DR=0
COc1cccc(NC(=O)CN(C)CC(=O)Nc2ccc(C)c(F)c2)c1	0	91	0	0	0	0
O=C(CSC1CC(=O)N(c2ccc(C(=O)O)cc2)C1=O)Nc1cccc(F)c1 (configuration not stated)	0	0	0	0	-	-

Screening data deposited in PubChem BioAssay by The Scripps Research Institute Molecular Screening Center.
